# Measurements from publication PMC5540273 (PLoS ONE, 2017).
# Read-outs that look alike come from different tables or passages of the source.
# Tests used:
# SRPK2 = conditions: concentration: 1 μM, replicates: in singlicate; n = 1
# SRPK3 = conditions: concentration: 1 μM, replicates: in singlicate; n = 1
# STK16 = conditions: concentration: 1 μM, replicates: in singlicate; n = 1
# STK33 = conditions: concentration: 1 μM, replicates: in singlicate; n = 1
# STK35 = conditions: concentration: 1 μM, replicates: in singlicate; n = 1
# STK36 = conditions: concentration: 1 μM, replicates: in singlicate; n = 1
# STK39 = conditions: concentration: 1 μM, replicates: in singlicate; n = 1
# SYK = conditions: concentration: 1 μM, replicates: in singlicate; n = 1
# SgK110 = conditions: concentration: 1 μM, replicates: in singlicate; n = 1
# TAK1 = system: T1, TAK1; conditions: concentration: 1 μM, replicates: in singlicate; n = 1
# T1 construct: gene MAP3K7
# TAOK1 = conditions: concentration: 1 μM, replicates: in singlicate; n = 1
# TAOK2 = conditions: concentration: 1 μM, replicates: in singlicate; n = 1
# TAOK3 = conditions: concentration: 1 μM, replicates: in singlicate; n = 1
# TBK1 = conditions: concentration: 1 μM, replicates: in singlicate; n = 1
# TEC = conditions: concentration: 1 μM, replicates: in singlicate; n = 1
# TESK1 = conditions: concentration: 1 μM, replicates: in singlicate; n = 1
# TGFBR1 = conditions: n = 1
# TGFBR2 = conditions: concentration: 1 μM, replicates: in singlicate; n = 1
# TIE1 = conditions: concentration: 1 μM, replicates: in singlicate; n = 1
# TIE2 = system: T2, TIE2; conditions: concentration: 1 μM, replicates: in singlicate; n = 1
# T2 construct: gene TEK
# [1] = concentration: 1 μM, replicates: in singlicate
# 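Further: KINOMEscan kinase panel screen.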
compound,measurement,setting,value
CC(C)c1cc(-c2ccc3c(N)n[nH]c3c2)nc(N)n1 [GSK2250882],%Inh,SRPK2,0%
same,%Inh,SRPK3,29%
same,%Inh,STK16,21%
same,%Inh,STK33,0%
same,%Inh,STK35,0%
same,%Inh,STK36,0%
same,%Inh,STK39,0%
same,%Inh,SYK,0%
same,%Inh,SgK110,0%
same,%Inh,TAK1,1%
same,%Inh,TAOK1,0%
same,%Inh,TAOK2,0%
same,%Inh,TAOK3,0%
same,%Inh,TBK1,13%
same,%Inh,TEC,0%
same,%Inh,TESK1,35%
same,%Inh,TGFBR1; [1],0%
same,%Inh,TGFBR2,0%
same,%Inh,TIE1,0%
same,%Inh,TIE2,0%
Cc1cccc2c(-c3ccncn3)c(-c3ccc(F)cc3)nn12 [GW515532],%Inh,SRPK2,0%
same,%Inh,SRPK3,14%
same,%Inh,STK16,0%
same,%Inh,STK33,0%
same,%Inh,STK35,27%
same,%Inh,STK36,0%
same,%Inh,STK39,0%
same,%Inh,SYK,0%
same,%Inh,SgK110,0%
same,%Inh,TAK1,0%
same,%Inh,TAOK1,0%
same,%Inh,TAOK2,0%
same,%Inh,TAOK3,0%
same,%Inh,TBK1,0%
same,%Inh,TEC,0%
same,%Inh,TESK1,17%
same,%Inh,TGFBR1; [1],0%
same,%Inh,TGFBR2,23%
same,%Inh,TIE1,14%
same,%Inh,TIE2,0%
O=c1cc(N2CCOCC2)nc2n(Cc3ccccc3F)ccn12 [GSK2297428],%Inh,SRPK2,0%
same,%Inh,SRPK3,0%
same,%Inh,STK16,0%
same,%Inh,STK33,0%
same,%Inh,STK35,0%
same,%Inh,STK36,0%
same,%Inh,STK39,0%
same,%Inh,SYK,21%
same,%Inh,SgK110,0%
same,%Inh,TAK1,0%
same,%Inh,TAOK1,0%
same,%Inh,TAOK2,0%
same,%Inh,TAOK3,0%
same,%Inh,TBK1,15%
same,%Inh,TEC,0%
same,%Inh,TESK1,3%
same,%Inh,TGFBR1; [1],0%
same,%Inh,TGFBR2,0%
same,%Inh,TIE1,0%
same,%Inh,TIE2,0%
Cc1ccccc1-c1cc(-c2c[nH]nc2-c2ccccn2)ccn1 [GW680061],%Inh,SRPK2,3%
same,%Inh,SRPK3,4%
same,%Inh,STK16,0%
same,%Inh,STK33,0%
same,%Inh,STK35,0%
same,%Inh,STK36,0%
same,%Inh,STK39,10%
same,%Inh,SYK,36%
same,%Inh,SgK110,0%
same,%Inh,TAK1,0%
same,%Inh,TAOK1,0%
same,%Inh,TAOK2,0%
same,%Inh,TAOK3,0%
same,%Inh,TBK1,0%
same,%Inh,TEC,15%
same,%Inh,TESK1,24%
same,%Inh,TGFBR1; 1 µM,5%
same,%Inh,TGFBR2,0%
same,%Inh,TIE1,6%
same,%Inh,TIE2,0%
COc1ccc(CSc2nnc(-c3ccc4ncsc4c3)o2)cc1C(F)(F)F,%Inh,SRPK2,0%
same,%Inh,SRPK3,0%
same,%Inh,STK16,15%
same,%Inh,STK33,0%
same,%Inh,STK35,0%
same,%Inh,STK36,0%
same,%Inh,STK39,0%
same,%Inh,SYK,0%
same,%Inh,SgK110,25%
same,%Inh,TAK1,0%
same,%Inh,TAOK1,31%
same,%Inh,TAOK2,9%
same,%Inh,TAOK3,0%
same,%Inh,TBK1,13%
same,%Inh,TEC,0%
same,%Inh,TESK1,3%
same,%Inh,TGFBR1; [1],5%
same,%Inh,TGFBR2,19%
same,%Inh,TIE1,0%
same,%Inh,TIE2,19%
FC(F)(F)c1ccccc1-c1cc(-c2c[nH]nc2-c2ccccn2)ccn1 [GW679396],%Inh,SRPK2,0%
same,%Inh,SRPK3,0%
same,%Inh,STK16,20%
same,%Inh,STK33,0%
same,%Inh,STK35,0%
same,%Inh,STK36,29%
same,%Inh,STK39,7%
same,%Inh,SYK,25%
same,%Inh,SgK110,0%
same,%Inh,TAK1,4%
same,%Inh,TAOK1,0%
same,%Inh,TAOK2,0%
same,%Inh,TAOK3,0%
same,%Inh,TBK1,18%
same,%Inh,TEC,1%
same,%Inh,TESK1,14%
same,%Inh,TGFBR1; 1 µM,0%
same,%Inh,TGFBR2,10%
same,%Inh,TIE1,0%
same,%Inh,TIE2,7%
Cn1cncc1C(=O)NC1CCN(c2ccnc(Nc3ccc(F)cc3)n2)C1 (centres unmarked) [GSK1379717],%Inh,SRPK2,0%
same,%Inh,SRPK3,0%
same,%Inh,STK16,17%
same,%Inh,STK33,0%
same,%Inh,STK35,0%
same,%Inh,STK36,0%
same,%Inh,STK39,0%
same,%Inh,SYK,5%
same,%Inh,SgK110,6%
same,%Inh,TAK1,0%
same,%Inh,TAOK1,0%
same,%Inh,TAOK2,0%
same,%Inh,TAOK3,0%
same,%Inh,TBK1,9%
same,%Inh,TEC,4%
same,%Inh,TESK1,98.9%
same,%Inh,TGFBR1; [1],26%
same,%Inh,TGFBR2,0%
same,%Inh,TIE1,0%
same,%Inh,TIE2,0%
COc1cccc(NC(=O)Nc2ccc(C)c(-c3ccc(C(=O)Nc4ccncc4)cc3)c2)c1 [GSK1398474],%Inh,SRPK2,0%
same,%Inh,SRPK3,27%
same,%Inh,STK16,11%
same,%Inh,STK33,0%
same,%Inh,STK35,0%
same,%Inh,STK36,51%
same,%Inh,STK39,33%
same,%Inh,SYK,40%
same,%Inh,SgK110,0%
same,%Inh,TAK1,0%
same,%Inh,TAOK1,0%
same,%Inh,TAOK2,0%
same,%Inh,TAOK3,4%
same,%Inh,TBK1,29%
same,%Inh,TEC,5%
same,%Inh,TESK1,19%
same,%Inh,TGFBR1; [1],0%
same,%Inh,TGFBR2,0%
same,%Inh,TIE1,0%
same,%Inh,TIE2,0%
O=C1NC(=O)C(c2ccc(Cl)cc2)=C1Nc1ccc(O)cc1 [SB-340867],%Inh,SRPK2,18%
same,%Inh,SRPK3,0%
same,%Inh,STK16,0%
same,%Inh,STK33,0%
same,%Inh,STK35,0%
same,%Inh,STK36,11%
same,%Inh,STK39,0%
same,%Inh,SYK,4%
same,%Inh,SgK110,50%
same,%Inh,TAK1,0%
same,%Inh,TAOK1,0%
same,%Inh,TAOK2,0%
same,%Inh,TAOK3,0%
same,%Inh,TBK1,0%
same,%Inh,TEC,0%
same,%Inh,TESK1,12%
same,%Inh,TGFBR1; [1],1%
same,%Inh,TGFBR2,0%
same,%Inh,TIE1,0%
same,%Inh,TIE2,0%
COc1ccc(Nc2nccc(N3CCC(NC(=O)C(C)c4ccc(Cl)cc4)CC3)n2)cc1 (centres unmarked) [GSK1379812],%Inh,SRPK2,0%
same,%Inh,SRPK3,8%
same,%Inh,STK16,10%
same,%Inh,STK33,0%
same,%Inh,STK35,0%
same,%Inh,STK36,18%
same,%Inh,STK39,38%
same,%Inh,SYK,32%
same,%Inh,SgK110,27%
same,%Inh,TAK1,0%
same,%Inh,TAOK1,0%
same,%Inh,TAOK2,0%
same,%Inh,TAOK3,0%
same,%Inh,TBK1,21%
same,%Inh,TEC,0%
same,%Inh,TESK1,0%
same,%Inh,TGFBR1; [1],3%
same,%Inh,TGFBR2,0%
same,%Inh,TIE1,0%
same,%Inh,TIE2,0%
CSc1ccc(-c2nc3n(c2-c2ccncc2)CCC3)cc1 [SKF-105561],%Inh,SRPK2,25%
same,%Inh,SRPK3,0%
same,%Inh,STK16,4%
same,%Inh,STK33,11%
same,%Inh,STK35,3%
same,%Inh,STK36,16%
same,%Inh,STK39,0%
same,%Inh,SYK,18%
same,%Inh,SgK110,0%
same,%Inh,TAK1,0%
same,%Inh,TAOK1,0%
same,%Inh,TAOK2,14%
same,%Inh,TAOK3,9%
same,%Inh,TBK1,0%
same,%Inh,TEC,11%
same,%Inh,TESK1,8%
same,%Inh,TGFBR1; [1],15%
same,%Inh,TGFBR2,13%
same,%Inh,TIE1,0%
same,%Inh,TIE2,0%
COC(=O)C(NC(=O)NC1CCN(c2ccnc(Nc3ccc(F)cc3)n2)C1)c1ccccc1 (centres unmarked) [GSK1379712],%Inh,SRPK2,0%
same,%Inh,SRPK3,0%
same,%Inh,STK16,0%
same,%Inh,STK33,0%
same,%Inh,STK35,0%
same,%Inh,STK36,29%
same,%Inh,STK39,0%
same,%Inh,SYK,21%
same,%Inh,SgK110,19%
same,%Inh,TAK1,12%
same,%Inh,TAOK1,0%
same,%Inh,TAOK2,0%
same,%Inh,TAOK3,0%
same,%Inh,TBK1,18%
same,%Inh,TEC,11%
same,%Inh,TESK1,0%
same,%Inh,TGFBR1; [1],26%
same,%Inh,TGFBR2,0%
same,%Inh,TIE1,0%
same,%Inh,TIE2,0%
COc1nccc(-c2c(-c3ccc(F)cc3)ncn2CCCN2CCOCC2)n1 [SB-282852],%Inh,SRPK2,26%
same,%Inh,SRPK3,23%
same,%Inh,STK16,9%
same,%Inh,STK33,0%
same,%Inh,STK35,0%
same,%Inh,STK36,0%
same,%Inh,STK39,6%
same,%Inh,SYK,0%
same,%Inh,SgK110,0%
same,%Inh,TAK1,43%
same,%Inh,TAOK1,0%
same,%Inh,TAOK2,0%
same,%Inh,TAOK3,0%
same,%Inh,TBK1,19%
same,%Inh,TEC,0%
same,%Inh,TESK1,8%
same,%Inh,TGFBR1; [1],20%
same,%Inh,TGFBR2,0%
same,%Inh,TIE1,0%
same,%Inh,TIE2,33%
COc1ccc(Nc2nccc(-c3ccc(NC(=O)c4cc5cc(F)ccc5[nH]4)cc3)n2)cc1 [GSK1229496],%Inh,SRPK2,14%
same,%Inh,SRPK3,7%
same,%Inh,STK16,2%
same,%Inh,STK33,0%
same,%Inh,STK35,0%
same,%Inh,STK36,0%
same,%Inh,STK39,0%
same,%Inh,SYK,8%
same,%Inh,SgK110,0%
same,%Inh,TAK1,0%
same,%Inh,TAOK1,0%
same,%Inh,TAOK2,0%
same,%Inh,TAOK3,0%
same,%Inh,TBK1,11%
same,%Inh,TEC,0%
same,%Inh,TESK1,7%
same,%Inh,TGFBR1; [1],9%
same,%Inh,TGFBR2,0%
same,%Inh,TIE1,0%
same,%Inh,TIE2,0%
Cc1ccc(NC(=O)Nc2ccccc2F)cc1-c1ccc(C(=O)Nc2ccncc2)cc1 [GSK1398477],%Inh,SRPK2,0%
same,%Inh,SRPK3,28%
same,%Inh,STK16,11%
same,%Inh,STK33,8%
same,%Inh,STK35,21%
same,%Inh,STK36,6%
same,%Inh,STK39,0%
same,%Inh,SYK,44%
same,%Inh,SgK110,0%
same,%Inh,TAK1,0%
same,%Inh,TAOK1,0%
same,%Inh,TAOK2,0%
same,%Inh,TAOK3,0%
same,%Inh,TBK1,13%
same,%Inh,TEC,24%
same,%Inh,TESK1,2%
same,%Inh,TGFBR1; [1],0%
same,%Inh,TGFBR2,13%
same,%Inh,TIE1,35%
same,%Inh,TIE2,0%
CNc1nc(-c2ccc3c(N)n[nH]c3c2)cc(N2C[C@@H](C(=O)NC3CCCCC3)OC[C@H]2C)n1 [GSK2375584],%Inh,SRPK2,30%
same,%Inh,SRPK3,0%
same,%Inh,STK16,16%
same,%Inh,STK33,13%
same,%Inh,STK35,0%
same,%Inh,STK36,22%
same,%Inh,STK39,6%
same,%Inh,SYK,26%
same,%Inh,SgK110,0%
same,%Inh,TAK1,0%
same,%Inh,TAOK1,0%
same,%Inh,TAOK2,1%
same,%Inh,TAOK3,0%
same,%Inh,TBK1,28%
same,%Inh,TEC,12%
same,%Inh,TESK1,11%
same,%Inh,TGFBR1; [1],20%
same,%Inh,TGFBR2,0%
same,%Inh,TIE1,2%
same,%Inh,TIE2,0%
